# According to the supplement of paper PMC5662767:
# Where a name gives a salt, the structure may show the parent alone.
# Test system: Drosophila S2 cl14 SmoIP sensor cells
# Assay: normalized SmoIP GFP fluorescence (untreated unstimulated = 0%, untreated Hh-stimulated = 100%); higher = more Smo activation sensor fluorescence
# Conditions: stimulation: Hh conditioned medium (+Hh); compound concentration: 2 uM; 24 h
# 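Note: flow cytometry read-out as median GFP intensity of gated cells, compounds added 30 min before Hh-conditioned or mock medium, mock-treated cells serving as unstimulated baseline.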
row,SMILES,normalized SmoIP GFP fluorescence
1,CC(C)c1nc(CN(C)C(=O)N[C@H](C(=O)N[C@@H](Cc2ccccc2)C[C@H](O)[C@H](Cc2ccccc2)NC(=O)OCc2cncs2)C(C)C)cs1 [Ritonavir],109%
2,Cc1cccc(-c2nn3c(c2-c2ccnc4ccc(C(N)=O)cc24)CCC3)n1,110%
3,CN1CCN(S(=O)(=O)c2ccc(-c3cnc(N)c(C(=O)Nc4cccnc4)n3)cc2)CC1,112%
4,O=C(Nc1ccc(-c2ccnc(Nc3ccc(N4CCOCC4)cc3)n2)cc1)C1CCCN1 (centres undefined),121%
5,COc1ccc(C2CNC(=O)C2)cc1OC1CCCC1 (centres undefined) [Rolipram],92.5%
6,NC(=O)Nc1sc(-c2ccc(F)cc2)cc1C(N)=O [tpca-1],106%
7,CCN(CC)C(=O)/C(C#N)=C/c1cc(O)c(O)c([N+](=O)[O-])c1 [entacapone],106%
8,COc1c(C)c(C(=O)c2ccc(N)c(C(=O)O)c2)n2ccccc12,113%
9,CN1CC2c3ccccc3Oc3ccc(Cl)cc3C2C1 (centres undefined) [Asenapine],115%
10,COc1ccc(NS(=O)(=O)c2sc3ccc(Cl)cc3c2C)cc1N1CCNCC1,108%
11,O=C1CN2Cc3c(ccc(Cl)c3Cl)N=C2N1 [anagrelide-hydrochloride],108%
12,CN1C2CCC1CC(OC(=O)C(O)c1ccccc1)C2 (centres undefined) [homatropine-bromide],102%
13,Cc1cn(-c2cc(NC(=O)c3ccc(C)c(Nc4nccc(-c5cccnc5)n4)c3)cc(C(F)(F)F)c2)cn1 [Nilotinib],104%
14,Cc1cc(-c2ccc(CC(=O)Nc3ccc(-c4cccnc4)cc3)cc2)ccn1,247%
